# Columns and labels:
# Details in all cases: concentration: 1 μM, replicates: in singlicate; n = 1
# MAP3K3 = tested on: MAP3K3
# MAP3K4 = tested on: MAP3K4
# MAP4K2 = tested on: MAP4K2
# MAP4K3 = tested on: MAP4K3
# MAP4K4 = tested on: MAP4K4
# MAP4K5 = tested on: MAP4K5
# MAPKAPK2 = tested on: MAPKAPK2
# MAPKAPK5 = tested on: MAPKAPK5
# MARK1 = tested on: MARK1
# MARK2 = tested on: MARK2
# MARK3 = tested on: MARK3
# MARK4 = tested on: MARK4
# MAST1 = tested on: MAST1
# MEK1 = tested on: T1, MEK1
# T1 construct: gene MAP2K1
# MEK2 = tested on: T2, MEK2
# T2 construct: gene MAP2K2
# MEK3 = tested on: T3, MEK3
# T3 construct: gene MAP2K3
# MEK4 = tested on: T4, MEK4
# T4 construct: gene MAP2K4
# MEK5 = tested on: T5, MEK5
# T5 construct: gene MAP2K5
# MEK6 = tested on: T6, MEK6
# T6 construct: gene MAP2K6
# MELK = tested on: MELK
# 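Also: KINOMEscan kinase panel screen.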
SMILES,%Inh (MAP3K3),%Inh (MAP3K4),%Inh (MAP4K2),%Inh (MAP4K3),%Inh (MAP4K4),%Inh (MAP4K5),%Inh (MAPKAPK2),%Inh (MAPKAPK5),%Inh (MARK1),%Inh (MARK2),%Inh (MARK3),%Inh (MARK4),%Inh (MAST1),%Inh (MEK1),%Inh (MEK2),%Inh (MEK3),%Inh (MEK4),%Inh (MEK5),%Inh (MEK6),%Inh (MELK)
Nc1nc(-c2ccc3c(N)n[nH]c3c2)cc(N2CCC[C@@H](C(=O)Nc3ccccc3)C2)n1.O=C(O)C(F)(F)F.O=C(O)C(F)(F)F [GSK2288359],0%,28%,0%,0%,5%,6%,0%,0%,0%,0%,0%,0%,0%,0%,8%,3%,0%,50%,8%,13%
CC(C)(C)OC(=O)NC1CCCN(c2cc(-c3ccc4c(N)n[nH]c4c3)nc(N)n2)C1 (stereo not shown) [GSK2286096],0%,17%,0%,3%,0%,0%,0%,0%,0%,0%,0%,0%,0%,100%,0%,0%,7%,30%,0%,0%
Cl.c1ccc(Cn2ncc3cc(Nc4ncnc5ccccc45)ccc32)cc1 [GW273749],0%,0%,0%,0%,0%,0%,13%,0%,0%,0%,0%,0%,0%,0%,7%,0%,0%,99.7%,6%,0%
FC(F)(F)c1ccc(-c2nn3ncccc3c2-c2ccnc(Nc3cccc(C(F)(F)F)c3)n2)cc1 [GW828205],21%,8%,0%,0%,4%,0%,0%,0%,3%,0%,13%,0%,12%,4%,28%,0%,0%,4%,0%,0%
OCCOCCn1ccc2ncnc(Nc3ccc(Oc4cccc(Cl)c4)c(Cl)c3)c21,0%,0%,0%,0%,0%,0%,0%,0%,25%,0%,0%,31%,0%,8%,40%,0%,0%,89%,0%,0%
O=C(NCCCN1CCCC1=O)c1cnc(NCc2cc(Cl)ccc2Cl)nc1NC1CCNCC1,57%,12%,0%,16%,0%,19%,0%,0%,0%,0%,0%,0%,0%,0%,3%,0%,0%,0%,0%,0%
Nc1nc(-c2ccccn2)c(-c2ccnc3ccccc23)s1 [GW548057],0%,4%,0%,0%,4%,0%,0%,0%,0%,0%,4%,0%,9%,8%,12%,2%,12%,32%,10%,26%
O=C(Nc1ccccc1F)NC1CCN(c2ccnc(Nc3ccc(F)cc3)n2)C1 (stereo not shown) [GSK1379722],0%,14%,0%,0%,0%,0%,18%,0%,0%,0%,0%,0%,14%,0%,0%,0%,25%,12%,0%,0%
NC(=O)c1sc(-n2cnc3ccccc32)cc1OCc1ccccc1F [GSK1024306],0%,23%,0%,0%,8%,21%,0%,0%,0%,0%,0%,1%,11%,0%,0%,0%,20%,69%,0%,23%
c1ccc(-c2ccc3c(-c4ccnc(Nc5ccc6c(c5)OCCO6)n4)cnn3n2)cc1 [GW818941],0%,14%,6%,4%,23%,20%,5%,13%,0%,0%,0%,9%,8%,17%,3%,0%,9%,5%,0%,0%
CCCc1ccc(S(=O)(=O)NC2CCN(c3ccnc(Nc4ccc(OC)cc4)n3)C2)cc1 (stereo not shown) [GSK1379737],0%,0%,0%,0%,0%,0%,29%,0%,0%,0%,0%,0%,43%,0%,0%,0%,12%,0%,0%,0%
